GPR151 ag = activates the human receptor GPR151 | Q8TDV0 | PathHunter beta-arrestin GPR151 cells, luminescence | activation, % at 11.2 µM | 650,000 tested, 1% active | AID 1508602; in the data active means activation above about 4.9%
MITF inh = inhibitors of human MITF | AlphaScreen MITF homodimerization, bead proximity signal | 650,000 tested, 0.91% active | inhibition, % at 2.6 µM; in the data active means inhibition above about 50%
TEAD-YAP block = TEAD-YAP interaction inhibition; inhibition, % at 9.12 µM; HEK-TIYL cells, TEAD-Gal4/YAP UAS-luciferase luminescence; 640,000 tested, 1.4% active; in the data active means inhibition above about 32%
FBW7 activator = activators of human E3 ligase FBW7; normalized activity (activation), % at 26.1 µM; Q969H0; 650,000 tested, 0.13% active; AID 1259310; AlphaScreen FBW7–phospho-cyclin E peptide binding, activator screen; in the data active means normalized activity above about 1.9%;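 further: purified mutant Fbw7 with reduced substrate affinity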
Target sequence (Q969H0 whole entry, looked up): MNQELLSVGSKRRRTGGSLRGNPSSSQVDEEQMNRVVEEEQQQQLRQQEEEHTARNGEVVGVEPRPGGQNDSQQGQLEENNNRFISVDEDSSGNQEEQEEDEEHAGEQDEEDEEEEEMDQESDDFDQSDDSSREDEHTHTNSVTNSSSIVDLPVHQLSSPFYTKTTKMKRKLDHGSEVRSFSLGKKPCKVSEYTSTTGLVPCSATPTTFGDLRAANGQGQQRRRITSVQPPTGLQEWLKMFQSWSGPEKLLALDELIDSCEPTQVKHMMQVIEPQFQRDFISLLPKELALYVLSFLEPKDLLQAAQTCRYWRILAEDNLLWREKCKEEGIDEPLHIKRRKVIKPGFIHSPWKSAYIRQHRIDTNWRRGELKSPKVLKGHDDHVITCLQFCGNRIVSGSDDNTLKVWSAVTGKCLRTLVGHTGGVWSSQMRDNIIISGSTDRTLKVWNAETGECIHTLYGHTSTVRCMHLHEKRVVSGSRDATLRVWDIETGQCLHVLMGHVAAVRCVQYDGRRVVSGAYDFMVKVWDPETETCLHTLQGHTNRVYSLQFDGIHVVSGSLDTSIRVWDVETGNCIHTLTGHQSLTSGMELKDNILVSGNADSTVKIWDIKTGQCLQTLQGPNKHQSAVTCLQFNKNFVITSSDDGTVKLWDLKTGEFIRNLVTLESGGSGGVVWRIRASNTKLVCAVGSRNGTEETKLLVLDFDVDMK
Large screens that a line does not name were inactive. This is a sample that favours compounds with a hit; in the whole collection about 3.5% have one here.

COc1cccc(NC(=S)NC(=O)/C=C/c2ccco2)c1	none
N#C/C(=C\c1ccc(OCC(=O)NCC2CCCO2)cc1)C(=O)NCc1ccccc1 (stereo unspecified)	none
CCOc1ccc(N(C(C)C(=O)Nc2ccccc2OC)S(C)(=O)=O)cc1 (stereo unspecified)	none
COc1cccc(/C=N/Nc2ccc(C(=O)O)cc2)c1O	TEAD-YAP block 83.7
C=CCc1cccc(/C=N/NC(=O)c2ccc(OC)cc2)c1O	TEAD-YAP block 50.1
CCN(CC)S(=O)(=O)c1cc(C(=O)Nc2cccc(O)c2)ccc1C	TEAD-YAP block 85
CCOc1ccc(C(=O)n2nc(N)c3cc4cc(OC)ccc4nc32)cc1OCC	TEAD-YAP block 52
N#Cc1cc(-c2nc(Nc3ccc(N4CCOCC4)cc3)ncc2F)cc(N2CCOCC2)c1	none
CCCCOc1ccc(-c2nn(-c3ccccc3)cc2/C=c2\sc3nc(=O)c(Cc4ccccc4)nn3c2=O)cc1C	MITF inh 75.9
CCOC(=O)c1sc2ncnc(Nc3cccc(C)c3)c2c1C	none
COC(=O)c1cc(-c2cccc(OC)c2)no1	none
COCCN(Cc1ccc(OCC(O)CN(C)C)cc1)C(C)C (stereo unspecified)	none
Cc1cc(C(=O)COC(=O)c2cccc(NS(C)(=O)=O)c2)c(C)n1-c1ccccc1	none
c1ccc(CNc2nc(NCc3cccnc3)nc3c2ncn3-c2ccsc2)cc1	none
COc1ccc(Br)cc1/C=N/NC(=O)CNC(=O)c1ccco1	none
COc1ccc(CC2(NC(=O)c3ccccc3)N=C3C=C(C)C=CN3C2=O)cc1OC (stereo unspecified)	none
COc1cc(Nc2cc(N3CCC(C)CC3)c3noc4c3c2C(=O)c2ccccc2-4)cc(OC)c1OC	TEAD-YAP block 43
N=S(=NS(=O)(=O)c1ccccc1)(c1ccccc1)c1ccccc1	none
Cc1cc2cc(C)c3nnc(SCC(N)=O)n3c2cc1C	none
c1cc(-n2cnc(N3CCOCC3)n2)ccc1Nc1ncc2ccc(-c3cn[nH]n3)cc2n1	TEAD-YAP block 68
Cc1ccc(N2CC(C(=O)O)CC2=O)c(C)c1 (stereo unspecified)	none
COC(=O)C[C@](O)(CCCC(C)(C)O)C(=O)O[C@@H]1C(OC)=C[C@]23CCCN2CCc2cc4c(cc2[C@H]13)OCO4	TEAD-YAP block 99
COc1cc(CNc2ccc3ncc(-c4cccc(O)c4)n3n2)cc(OC)c1OC	none
c1cnc(Nc2nc(NCCN3CCOCC3)c3ncn(-c4ccsc4)c3n2)cn1	TEAD-YAP block 66
COc1ccc(CN2CCN(C/C=C/c3ccccc3)CC2)c(O)c1	none
O=C(/C=C/c1ccccc1)Nc1sc2c(c1C(=O)O)CCCC2	TEAD-YAP block 49.1
COc1ccc(/C=N/NC(=O)Cc2cccc3ccccc23)cc1[N+](=O)[O-]	none
N#C/C(=C\c1ccc(Cl)cc1Cl)c1nc(-c2ccc(-c3ccccc3)cc2)cs1	none
O=C(O)CN(CCN(CC(=O)O)CC(=O)O)CC(=O)O	none
COc1ccc(-c2cncc3ccc(C(=O)N[C@@H](C)c4ccccc4)nc23)cc1	TEAD-YAP block 50
CC(=O)N(/N=C1\Sc2ccccc2C1=O)c1ccc(Br)cc1	none
COCCCNC(=O)COc1ccc(Cl)c(C)c1	none
COc1cc(NC(=O)c2ccc(-c3ccc(C(N)=O)cc3)s2)cc(OC)c1OC	none
CCCCOc1ccccc1/C=C1/SC(N2CCOCC2)=NC1=O	TEAD-YAP block 41
Cc1cc(C(=O)N/N=C/c2cc([N+](=O)[O-])ccc2O)n[nH]1	MITF inh 59
O=C1N[C@@H](Cc2ccccc2)C(=O)N2C[C@@H](NCc3cccc(F)c3)C[C@@H]12	none
O=C(Nc1nc(-c2ccccn2)cs1)c1ccc(S(=O)(=O)N2CCOCC2)cc1	TEAD-YAP block 47.8
COc1ccc(-c2cnc3ccc(NC4CCC(O)CC4)nn23)cn1 (stereo unspecified)	TEAD-YAP block 36
O=C(COc1ccc(Br)cc1Cl)Nc1ncn[nH]1	TEAD-YAP block 46
O=C(Cn1cnc2ccccc21)N1CCN(Cc2csc(-c3ccccc3)n2)CC1	TEAD-YAP block 45.9
C=CCSC1=C(C#N)C(c2ccc(OCc3ccccc3)cc2)CC(=O)N1 (stereo unspecified)	TEAD-YAP block 32.9
CCOc1ccc(NC(=O)CN(C)CC(=O)Nc2ccc(Cl)c(Cl)c2)cc1	none
CCn1c2ccccc2c2cc(/C=N/O)ccc21	none
CC1CN(c2ncn(-c3ccc(Nc4ncc5ccc(-c6cnn(C)c6)c(Cl)c5n4)cc3)n2)CC(C)O1 (stereo unspecified)	TEAD-YAP block 57
CCCNc1ccnc(Nc2ccccc2)n1	none
CN(CCc1ccccn1)c1nc2nonc2nc1NCc1ccccc1	none
Cc1cccc(N2CCN(c3ncnc4c3cnn4-c3ccccc3)CC2C)c1 (stereo unspecified)	TEAD-YAP block 43.1
